Assay results as given in PubChem BioAssay AID1851 (National Center for Advancing Translational Sciences (NCATS), 2009).
“And” between values parts separate entries of the source, which are not always exact repeats. Equal values may be shown once. About 5,700 (36%) of roughly 16,000 compounds were called active. Inconclusive results (about 24%) are left out. Some of the results follow. Unmarked numbers belong to inactive results. The call rests on the fitted dose curve; in most records, active means well fitted curve in the direction sought with a large enough effect; inconclusive means small, poorly fitted or top-dose-only effect, or effect the other way; inactive means no such curve, though single readings can be large or run the other way.

What follows are molecules tested against Cytochrome P450 1A2 (Homo sapiens) (UniProt P05177) (assay: Cytochrome panel assay with activity outcomes). Details: recombinant CYP, pro-luciferin dealkylation, luminescence, p450-cyp1a2; series mostly up to 57.1 µM.
On the % scale 0 is the no-effect control and ±100 the full control effect.

Sequence of Cytochrome P450 1A2 (Homo sapiens) (P05177 whole entry, looked up): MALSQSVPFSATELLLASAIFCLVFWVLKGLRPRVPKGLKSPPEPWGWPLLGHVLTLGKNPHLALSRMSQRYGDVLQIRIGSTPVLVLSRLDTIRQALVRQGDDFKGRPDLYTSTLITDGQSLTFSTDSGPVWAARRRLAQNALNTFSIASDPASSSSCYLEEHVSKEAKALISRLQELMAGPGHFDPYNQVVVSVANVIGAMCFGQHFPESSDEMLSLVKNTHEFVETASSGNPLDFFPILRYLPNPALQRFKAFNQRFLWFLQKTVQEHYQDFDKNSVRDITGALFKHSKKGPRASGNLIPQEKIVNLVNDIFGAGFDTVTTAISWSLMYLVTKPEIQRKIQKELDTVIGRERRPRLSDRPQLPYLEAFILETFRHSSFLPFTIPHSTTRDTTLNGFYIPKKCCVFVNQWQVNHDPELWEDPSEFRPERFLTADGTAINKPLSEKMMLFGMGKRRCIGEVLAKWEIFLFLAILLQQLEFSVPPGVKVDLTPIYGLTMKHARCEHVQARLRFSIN

| Compound | AC50 | activity, negative = inhibition |
| --- | --- | --- |
| Cc1nn2c(NCC(C)C)c3c(nc2c1-c1ccccc1)CCC3 | 2.82 µM (active) |  |
| Cc1occc1C(=O)NNC(=O)c1ccc(F)cc1 | inactive |  |
| O=C(CSc1nccn1-c1ccccc1)c1ccc(Cl)cc1 | 0.891 µM (active) |  |
| CC(=O)N/N=C/c1cc([N+](=O)[O-])ccc1OCCOc1ccccc1 | inactive |  |
| Cc1cc(C)c(C(N)=O)c(NC(=O)Nc2ccccc2)n1 | 3.16 µM (active) |  |
| CC(=O)N1CCC[C@@]2(CCN(c3ccccc3)C2)C1 | inactive |  |
| NC(=O)c1cc[n+](CC2=C(C(=O)[O-])N3C(=O)[C@@H](NC(=O)Cc4cccs4)[C@@H]3SC2)cc1 | inactive |  |
| CCCCCCCCCCCCCCSCC(=O)O | inactive |  |
| CC(=O)OC[C@@H]1O[C@H](CCO/N=C(\C)CCN2CCCc3nc(C)c(C)cc32)C=C[C@@H]1OC(C)=O |  | -5.74% [at 11.4 µM] |
| COC(=O)c1cc(C#N)c(NCc2ccc(Cl)cc2Cl)nc1C | inactive |  |
| COC(=O)CC1C(=O)NCCN1C(=O)Nc1ccc(Cl)cc1 (stereo not given) | inactive |  |
| COc1ccccc1CNc1cc(-c2ccccc2OC)ncn1 | 2.51 µM (active) |  |
| COCCNC(=O)c1ccc2c(c1)nc(C)n2-c1cc(OC)c(OC)c(OC)c1 | inactive |  |
| COc1ccc(N2CCN(C(=N)/C(C(C)=O)=C(\C)O)CC2)cc1 | inactive |  |
| CCOC(=O)[C@@H](O)Cc1cnc2ccccc2n1 | 3.16 µM (active) |  |
| N[C@@H]1CONC1=O | inactive |  |
| Cc1ccccc1-c1ccc2ncnc(N(C)C)c2c1 | 0.631 µM (active) |  |
| O=[N+]([O-])c1ccc(N2CCC(=NOCc3ccc(Cl)cc3)CC2)cc1 | inactive |  |
| S=C(S)NCCCn1ccnc1 | 3.16 µM (active) |  |
| Cn1c(O)c(C(C#N)=C2N=c3ccccc3=N2)c2ccccc21 | 1.58 µM (active) |  |
| C=CCOc1ccc2cccc(/C=N/NC(=O)c3cc4cc([N+](=O)[O-])ccc4s3)c2c1 | 2.24 µM (active) |  |
| CN(C)S(=O)(=O)c1ccc(NC(=O)COC(=O)c2ccccn2)cc1 | inactive |  |
| Cc1ccc(NC(=O)NNC(=O)Cn2nc(-c3ccccc3)c(-c3ccccc3)c(C#N)c2=O)cc1 | inactive |  |
| CC(O)(CS(=O)(=O)Cc1ccccc1Cl)C(=O)Nc1cccc(C(F)(F)F)c1 (stereo not given) | inactive |  |
| O=C1C2CCCN2c2ccc(S(=O)(=O)N3CCOCC3)cc2N1Cc1cccc(C(F)(F)F)c1 (stereo not given) | inactive |  |

| Compound | AC50 | activity, negative = inhibition |
| --- | --- | --- |
| Cc1cccc(NC(=S)Nc2ccc(Br)cc2)c1 | 3.55 µM (active) |  |
| c1cn(-c2ccnc(-c3ccc4c(c3)OCO4)n2)cn1 | 0.0251 µM (active) |  |
| Clc1ccccc1-c1nccc(NCCN2CCOCC2)n1 | 2 µM (active) |  |
| O=C(O)c1ccccc1-c1ccccc1C(=O)Nc1ccccc1 | inactive |  |
| COc1ccc(/C=C(\C#N)C(N)=O)cc1OC | 3.16 µM (active) |  |
| O=C(O)/C=C(/C(=O)O)[C@]12CCN3CC4=CCO[C@@H]5CC(=O)N[C@@H]1[C@H]5[C@H]4C[C@H]32 |  | -15% [at 2.29 µM] |
| O=C(NC1CCCc2ccccc21)c1ccc(=O)[nH]c1 (stereo not given) | inactive |  |
| CC(=O)O[C@]1(C(C)=O)CC[C@@H]2[C@@H]3C=C(Cl)C4=CC(=O)[C@H]5C[C@@H]5[C@]4(C)[C@H]3CC[C@]21C | inactive |  |
| C/C(=C\c1ccco1)C1C(C#N)=C(N)Oc2n[nH]c(-c3ccccc3)c21 (stereo not given) | 0.2 µM (active) |  |
| O=C(CCn1c(=O)[nH]c2ccsc2c1=O)Nc1ccc(F)c(F)c1 | inactive |  |
| Nc1ncnc2c1nc(Sc1ccc(Cl)cc1)n2[C@@H]1O[C@H]2COP(=O)(O)O[C@@H]2[C@H]1O | inactive |  |
| CSc1nc(-c2ccc(C)cc2)[nH]c1S(=O)(=O)c1ccccc1 | 14.1 µM (active) |  |
| COc1ccc(CNc2ncncc2-c2ccc(N(C)C)cc2)c(OC)c1 | 0.631 µM (active) |  |
| CCSc1ncc(/C=N/Nc2ccc(F)cc2)n1C | 2.82 µM (active) |  |
| O=C1C[C@@H](O)[C@@H](O)[C@H]2[C@@H]3C(=O)N(C[C@@H]4CCCO4)C(=O)[C@@H]3CC[C@H]12 |  | -4.6% [at 11.4 µM] and -8.21% [at 11.4 µM] |
| O=C(NCCCCc1ccccc1)C1CC(c2ccccc2[N+](=O)[O-])=NO1 (stereo not given) | 2.24 µM (active) |  |
| Cc1cccc(NC(=O)CSc2nc3nc(C)cc(C)c3c(=O)[nH]2)c1 | 2 µM (active) |  |
| CN(C)c1ccc(-c2cncnc2NCc2cccnc2)cc1 | 1 µM (active) |  |
| COC(=O)c1cc2c(ccn2-c2ccc(F)cc2)n1C(C)C | 1 µM (active) |  |
| Cc1nnc(-c2cccc(Br)c2)c2cn(-c3ccccc3Cl)nc12 | 1.58 µM (active) |  |
| O=C(Nc1ccccc1C(=O)NCC1CCCO1)c1ccc(Cl)cc1Cl (stereo not given) | 8.91 µM (active) |  |
| CC(C)(Oc1ccc(Cl)cc1)C(=O)Nc1cccnc1 | 2 µM (active) |  |
| c1ncc(-c2ccc3c(c2)OCO3)c(NCCc2cnc[nH]2)n1 | 0.398 µM (active) |  |
| CNc1cc(NS(=O)(=O)c2ccc(N)cc2)nc(NC)n1 | inactive |  |
| CCCCOC(OCCCC)[C@H](O)CSc1ccc2ccccc2c1 |  | -1.2% [at 11.4 µM] |

| Compound | AC50 | activity, negative = inhibition |
| --- | --- | --- |
| CN(C)CC[C@@H](c1ccccc1)c1ccccn1 | inactive |  |
| CC(C)NC(=O)N1CC[C@@]2(CCCN(C(=O)c3cc(C(F)(F)F)cc(C(F)(F)F)c3)C2)C1 | inactive |  |
| O=[N+]([O-])c1ccc2c(c1)S(=O)c1ccccc1-2 (stereo not given) | 0.2 µM (active) |  |
| Cc1cc2cc(C)c3nnc(SCC(=O)NCc4ccc5c(c4)OCO5)n3c2cc1C | 20 µM (active) |  |
| O=C(NCc1ccccc1Cl)C1CCN(S(=O)(=O)N2CCC3(CC2)OCCO3)CC1 | inactive |  |
| CC(C)CC(C(=O)NCC1CCCO1)N(C(=O)Cn1nnc(-c2ccc(F)cc2)n1)c1ccccc1F (stereo not given) | inactive |  |
| CN(C)C(=O)c1ccc(-c2ccc3ncnc(N(C)C)c3c2)cc1 | 20 µM (active) |  |
| Cc1nc2cnc(N3CCN(C)CC3)nc2n(CCc2ccccc2)c1=O | 10 µM (active) |  |
| COc1ccc(/C(O)=C2\C(=O)C(=O)N(c3cc(C)on3)C2c2ccc(OC)c(OC)c2)cc1OC (stereo not given) | inactive |  |
| CCCCOC(=O)c1ccc(O)cc1 | 0.0794 µM (active) |  |
| Cc1ccc(C(=O)N/N=C/c2cc(C)n(-c3ccc(Br)cc3)c2C)cc1[N+](=O)[O-] | inactive |  |
| COc1cccc(/C=N/NC(=O)c2c(-c3ccccc3)noc2C)c1 | inactive |  |
| CCc1nnc(NC(=O)C2Cc3ccccc3CN2S(=O)(=O)c2ccc(C)cc2)s1 (stereo not given) | inactive |  |
| CCNc1ncc2nc(-c3ccc(F)cc3)c(=O)n(C)c2n1 | 0.501 µM (active) |  |
| CCc1ccc(CSc2nccn2-c2ccccc2)cc1 | 1.26 µM (active) |  |
| O=c1c(-c2cccs2)nc2cnc(N3CCNCC3)nc2n1C1CC1 | 2 µM (active) |  |
| Cc1nc(CN2CCCCC2)c(O)c(=O)[nH]1 |  | -7.06% [at 11.4 µM] |
| Cc1ccc(-n2c3c(c(=O)[nH]c2=O)C(NS(=O)(=O)c2ccc(C)cc2)(C(F)(F)F)C(=O)N3)cc1 (stereo not given) | inactive |  |
| CSc1ccc2c(c1)N(CC[C@H]1CCCCN1C)c1ccccc1S2 | 7.94 µM (active) |  |
| CCOC(=O)C1CCN(c2c(NCc3ccc(C(=O)NCCC(C)C)cc3)c(=O)c2=O)CC1 | inactive |  |
| Cc1ccc(OCC(=O)N/N=C\c2c(C)n(C)c3ccccc23)c([N+](=O)[O-])c1 | 0.562 µM (active) |  |
| COCCNc1cc(-c2ccccc2CN(C)C)ncn1 | inactive |  |
| Nc1ccc(S(=O)(=O)Nc2cnc3ccccc3n2)cc1 | inactive |  |
| Cc1cccc(C)c1OC[C@@H](N)C(C)C | 12.6 µM (active) |  |
| Cc1cccc(CNc2ccnc(-c3ccccc3CN(C)C)n2)c1 | 3.16 µM (active) |  |

| Compound | AC50 | activity, negative = inhibition |
| --- | --- | --- |
| c1ccc(-c2ccc(N3CCCC4(CCNCC4)C3)cc2)cc1 | 10 µM (active) |  |
| CC(C)=CC(=O)OCC(=O)Nc1ncc(Cl)c(C)c1Cl | 25.1 µM (active) |  |
| Cn1cc(/C=N/n2cnc3sc4c(c3c2=O)CCCC4)c2ccccc21 | 14.1 µM (active) |  |
| COc1cccc(Cn2c(=O)cnc3cnc(OCc4ccccc4)nc32)c1 | 12.6 µM (active) |  |
| CCOC(=O)c1c(C)c(C)n2c1NC(=O)C2 | 2 µM (active) |  |
| COc1ccccc1CN1CCC2(CC1)CCN(S(C)(=O)=O)CC2 | inactive |  |
| CC[N+](CC)(CC)CC[C@](O)(c1ccccc1)C1CCCCC1 |  | -11.1% [at 25.6 µM] |
| O=C(CN1CCN(c2ncccn2)CC1)NCCC1=CCCCC1 | 1.58 µM (active) |  |
| Cc1nn(-c2ccc(F)cc2)c(Cl)c1/C=C(\CCC(=O)O)c1nc2ccccc2s1 | inactive |  |
| N#CCCn1nnc2ccccc21 | inactive |  |
| C[N+](C)(C)CCOC(N)=O | inactive |  |
| Cc1c(C)c2c(c(C)c1O)CC[C@@](C)(CCC[C@@H](C)CCC[C@@H](C)CCCC(C)C)O2 | inactive |  |
| O=c1oc2ccccc2cc1-c1csc(NN=C2CCCCC2)n1 | 0.891 µM (active) |  |
| CC(=O)[C@@H](C)CCO[C@@]1(C)OCC[C@@H]1C |  | -19.3% [at 11.4 µM] |
| C[C@@H](C(=O)Nc1ccc2ccccc2c1)[C@H]1C[C@]1(C)[C@H](NC(=O)Oc1ccc(F)cc1)c1ccccc1 | inactive |  |
| Cn1c(=O)n(C)c2cc([N+](=O)[O-])c(N3CCN(C(=O)c4ccccc4Cl)CC3)cc21 | inactive |  |
| CCOC(=O)[C@@]12C[C@@H]1/C(=N/O)c1ccccc1O2 | 3.98 µM (active) |  |
| CCCc1cc2c(cc1NC(=O)c1ccccc1Cl)OCO2 | 2.51 µM (active) |  |
| CC(C)(C)N1C(=O)[C@H]2[C@@H]3[C@H](O)[C@H](O)CC(=O)[C@H]3CC[C@H]2C1=O |  | -8.79% [at 11.4 µM] and -4.69% [at 11.4 µM] |
| COc1ccc(Oc2c(C=O)c3ccccc3n2C)cc1 | 14.1 µM (active) |  |
| O=C(O)c1sc2cc(C(F)(F)F)cnc2c1-c1ccccc1 | inactive |  |
| CN(C)C(=O)c1ccc(-c2cncnc2-n2ccnc2)cc1 | 20 µM (active) |  |
| C=CCn1c(SCC(=O)NC2CCCCC2)nnc1C1CCCCC1 | inactive |  |
| O=C(Cn1cnc2ccccc2c1=O)Nc1nnc(SCc2ccccc2)s1 | inactive |  |
| Cn1c(=O)c2c(ncn2CCO)n(C)c1=O | inactive |  |
